Results: PubChem BioAssay (NCATS)
Records with an inconclusive call do not appear. Active and inactive are the calls of the source. The call rests on the fitted dose curve; in most records, active means well fitted curve in the direction sought with a large enough effect; inconclusive means small, poorly fitted or top-dose-only effect, or another doubt; inactive means no such curve, though single readings can be large; an effect the other way counts as inactive or inconclusive.

Columns and labels:
CRL-7250 = normal cell line; assay: Cytotoxic Profiling of Annotated Libraries Using Quantitative High-Throughput Screening (AID 1296008); settings: Five cell lines viability, CellTiter-Glo ATP luminescence, 48-72 h; max response: active compounds read low; further: nearly all actives have a fitted effect of over 60% in size; on max response: on the % scale 0 is the no-effect control and ±100 the full control effect
Method in brief: (§1)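 Cytotoxicity was measured as CellTiter-Glo ATP luminescence, read after 10 min at room temperature. Compound treatment of the cells lasted 48 or 72 hr at 37 degrees Celsius in a qHTS format.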

HEK293 = assay: as above; settings: Five cell lines viability, CellTiter-Glo ATP luminescence, 48-72 h; max response: active compounds read low
Method in brief: as §1

HaCat = assay: as above; settings: Five cell lines viability, CellTiter-Glo ATP luminescence, 48-72 h; max response: active compounds read low
Method in brief: as §1

KB-3-1 = assay: as above; settings: Five cell lines viability, CellTiter-Glo ATP luminescence, 48-72 h; max response: active compounds read low
Method in brief: as §1

NIH3T3 [1] = assay: as above; settings: Five cell lines viability, CellTiter-Glo ATP luminescence, 48-72 h; max response: active compounds read low
Method in brief: as §1

C33A = assay: Primary qHTS to identify gynecologic anti-cancer compounds using libraries of approved drugs and bioactive compounds (AID 1345084); settings: Gynecologic cancer cell panel viability, ATPlite luminescence, 48 h; series mostly up to 57.5 µM; further: on the % scale 0 is the no-effect control and ±100 the full control effect; nearly all actives have a fitted effect of over 55% in size
Method in brief: (§2)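 Cytotoxicity screen measuring ATP content by luciferase luminescence. Each compound is applied at five concentrations for 48 h at 37 C with 5% CO2.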

CAOV3 = assay: as above; settings: Gynecologic cancer cell panel viability, ATPlite luminescence, 48 h; series mostly up to 57.5 µM
Method in brief: as §2

CASKI = assay: as above; settings: Gynecologic cancer cell panel viability, ATPlite luminescence, 48 h; series mostly up to 57.5 µM
Method in brief: as §2

Es-2 = assay: as above; settings: Gynecologic cancer cell panel viability, ATPlite luminescence, 48 h; series mostly up to 57.5 µM
Method in brief: as §2

HeLa = assay: as above; settings: Gynecologic cancer cell panel viability, ATPlite luminescence, 48 h; series mostly up to 57.5 µM
Method in brief: as §2

Hek293T = assay: as above; settings: Gynecologic cancer cell panel viability, ATPlite luminescence, 48 h, control line for the selectivity index; series mostly up to 57.5 µM
Method in brief: as §2

JEG-3 = assay: as above; settings: Gynecologic cancer cell panel viability, ATPlite luminescence, 48 h; series mostly up to 57.5 µM
Method in brief: as §2

OV90 = assay: as above; settings: Gynecologic cancer cell panel viability, ATPlite luminescence, 48 h; series mostly up to 57.5 µM
Method in brief: as §2

PA-1 = assay: as above; settings: Gynecologic cancer cell panel viability, ATPlite luminescence, 48 h; series mostly up to 57.5 µM
Method in brief: as §2

NIH3T3 [2] = assay: qHTS assay to identify novel small-molecules to repurpose for Merkel cell carcinoma treatment (AID 1296009); settings: MCC and control cell lines, CellTiter-Glo viability, 72 h; at 44.8 µM (top of the series) unless noted; further: nearly all actives have a fitted effect of over 60% in size
Method in brief: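 Cell viability measured by CellTiter-Glo following 72 hr compound treatment at 37 degree celsius, with NPC and MIPE libraries tested in 8- and 11-point concentration series.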

CC(C)(OC1OC(CO)C(O)C(O)C1O)C1CCC(O)(CO)C2CC(=O)C(C)(O)C2C1 (centres undefined)
inactive: outcome (CRL-7250) | max response (HEK293) -8.37% | max response (HaCat) 0.066% | max response (KB-3-1) 2.59% | outcome (NIH3T3 [1]) | Potency (C33A) | Potency (CAOV3) | outcome (CASKI) | Potency (Es-2) | Potency (HeLa) | Potency (Hek293T) | Potency (JEG-3) | Potency (OV90) | Potency (PA-1)

CC1(C)CC[C@]2(C(=O)O[C@@H]3O[C@H](CO[C@@H]4O[C@H](CO)[C@@H](O)[C@H](O)[C@H]4O)[C@@H](O)[C@H](O[C@@H]4O[C@H](CO)[C@@H](O)[C@H](O)[C@H]4O)[C@H]3O)[C@H](O)C[C@]3(C)C(=CCC4[C@@]5(C)CC[C@H](O[C@@H]6OC[C@@H](O)[C@H](O)[C@H]6O)[C@@](C)(C(=O)O)C5CC[C@]43C)[C@@H]2C1 (some centres undefined)
inactive: max response (CRL-7250) -2.05% | max response (HEK293) -13.5% | max response (HaCat) -5.99% | max response (KB-3-1) 2.29% | outcome (NIH3T3 [1]) | outcome (NIH3T3 [2]) inactive [at 9.27 µM] | activity change, negative = cytotoxicity (C33A) -4.53% [at 11.6 µM] | activity change, negative = cytotoxicity (CASKI) 0.848% [at 11.6 µM] | activity change, negative = cytotoxicity (Es-2) 1.6% [at 11.6 µM] | activity change, negative = cytotoxicity (HeLa) 2.79% [at 11.6 µM] | activity change, negative = cytotoxicity (Hek293T) 10.6% [at 11.6 µM] | activity change, negative = cytotoxicity (JEG-3) -3% [at 11.6 µM] | activity change, negative = cytotoxicity (OV90) 6.96% [at 11.6 µM] | activity change, negative = cytotoxicity (PA-1) 0.131% [at 11.6 µM]

CCCN(CCN1CCN(c2ccccc2OC)CC1)C1CCc2ncsc2C1 (centres undefined)
inactive: max response (CRL-7250) -14.3% | max response (HEK293) 0.117% | max response (HaCat) -2.7% | outcome (KB-3-1) | outcome (NIH3T3 [1]) | Potency (C33A) | Potency (CAOV3) | outcome (CASKI) | Potency (Es-2) | Potency (HeLa) | Potency (Hek293T) | Potency (JEG-3) | Potency (OV90) | Potency (PA-1)

C=C1C2CCC3C(CCC4[C@@]3(C)CCC[C@@]4(C)C(=O)O)(C2)[C@@H]1OC(=O)/C(C)=C\C (some centres undefined)
inactive: max response (CRL-7250) -44.5% | max response (HEK293) -104% | max response (HaCat) -0.634% | max response (KB-3-1) 2.48% | outcome (NIH3T3 [1]) | outcome (NIH3T3 [2]) inactive [at 17.4 µM] | Potency (C33A) | Potency (CAOV3) | outcome (CASKI) | Potency (JEG-3) | Potency (OV90)

C/C(=C\C1CCC(C)C2CCC3(C)OC123)C(=O)O (centres undefined)
inactive: max response (CRL-7250) -0.564% | max response (HEK293) -3.45% | max response (HaCat) 4.2% | max response (KB-3-1) 8.09% | outcome (NIH3T3 [1]) | Potency (C33A) | Potency (CAOV3) | outcome (CASKI) | Potency (Es-2) | Potency (HeLa) | Potency (Hek293T) | Potency (JEG-3) | Potency (OV90) | Potency (PA-1)

C[C@H]1[C@H](C)CC[C@]2(C(=O)O)CC[C@]3(C)C(=CCC4[C@@]5(C)C[C@@H](O)[C@H](O)C(C)(C)C5CC[C@]43C)[C@H]12 (some centres undefined)
inactive: outcome (CRL-7250) | max response (HEK293) 3.03% | max response (HaCat) -6.87% | max response (KB-3-1) -2.55% | outcome (NIH3T3 [1]) | Potency (C33A) | Potency (CAOV3) | outcome (CASKI) | Potency (Es-2) | Potency (HeLa) | Potency (Hek293T) | Potency (JEG-3) | Potency (OV90) | Potency (PA-1)

C/C=C/C1OC2=C(C(=O)OC2(C)O)C(O)C1O (centres undefined)
inactive: max response (CRL-7250) -6.2% | max response (HEK293) -1.4% | max response (HaCat) 2.04% | max response (KB-3-1) -1.78% | outcome (NIH3T3 [1]) | outcome (NIH3T3 [2]) | Potency (C33A) | outcome (CASKI) | Potency (Es-2) | Potency (HeLa) | Potency (Hek293T) | Potency (JEG-3) | Potency (OV90) | Potency (PA-1)

COc1cc(Nc2nc3c(s2)CCCC3c2ccccc2)ccc1-n1cnc(C)c1 (centres undefined)
inactive: outcome (CRL-7250) | max response (HEK293) 3.81% | max response (HaCat) -4.18% | max response (KB-3-1) -3.56% | outcome (NIH3T3 [1]) | activity change, negative = cytotoxicity (C33A) 6.98% [at 11.6 µM] | activity change, negative = cytotoxicity (CAOV3) 6.61% [at 11.6 µM] | activity change, negative = cytotoxicity (CASKI) 15.8% [at 11.6 µM] | activity change, negative = cytotoxicity (Es-2) 3.55% [at 11.6 µM] | activity change, negative = cytotoxicity (HeLa) -6.36% [at 11.6 µM] | activity change, negative = cytotoxicity (Hek293T) 8.6% [at 11.6 µM] | activity change, negative = cytotoxicity (JEG-3) 2.94% [at 11.6 µM] | activity change, negative = cytotoxicity (OV90) 7.49% [at 11.6 µM] | activity change, negative = cytotoxicity (PA-1) 7.13% [at 11.6 µM]

C=C1CCC2(OC1)OC1CC3C4CC=C5CC(O)CC(O[C@@H]6OC[C@H](OC(=O)C(O)C(C)CC)[C@H](O)[C@H]6O[C@@H]6O[C@@H](C)[C@H](O)[C@@H](O)[C@H]6O)C5(C)C4CCC3(C)C1C2C (some centres undefined)
inactive: max response (CRL-7250) -2.78% | max response (HEK293) -1.63% | max response (HaCat) -7.88% | outcome (KB-3-1) | outcome (NIH3T3 [1]) | activity change, negative = cytotoxicity (C33A) 4.8% [at 11.6 µM] | activity change, negative = cytotoxicity (CAOV3) 21.8% [at 11.6 µM] | activity change, negative = cytotoxicity (CASKI) 19.8% [at 11.6 µM] | activity change, negative = cytotoxicity (Es-2) -3.44% [at 11.6 µM] | activity change, negative = cytotoxicity (HeLa) 13.3% [at 11.6 µM] | activity change, negative = cytotoxicity (Hek293T) 16.6% [at 11.6 µM] | activity change, negative = cytotoxicity (JEG-3) 16.8% [at 11.6 µM] | activity change, negative = cytotoxicity (OV90) -4.79% [at 11.6 µM] | activity change, negative = cytotoxicity (PA-1) -0.0668% [at 11.6 µM]

O=C(O)CCc1cc2ccoc2cc1O[C@@H]1O[C@H](CO)[C@@H](O)[C@H](O)[C@H]1O
inactive: outcome (CRL-7250) | max response (HEK293) 1.52% | max response (HaCat) 0.684% | outcome (KB-3-1) | outcome (NIH3T3 [1]) | outcome (NIH3T3 [2]) | Potency (C33A) | Potency (CAOV3) | Potency (Es-2) | Potency (HeLa) | Potency (Hek293T) | Potency (JEG-3) | Potency (OV90)

CC(=O)OC1C(C)C2C(OC3OC(CO)C(O)C(O)C3O)OC=C(C(=O)O)C2C1OC(=O)c1ccccc1 (centres undefined)
inactive: outcome (CRL-7250) | max response (HEK293) 1.6% | max response (HaCat) -7.28% | outcome (KB-3-1) | outcome (NIH3T3 [1]) | Potency (C33A) | Potency (CAOV3) | outcome (CASKI) | Potency (Es-2) | Potency (HeLa) | Potency (Hek293T) | Potency (JEG-3) | Potency (OV90) | Potency (PA-1)

O=C(Cc1ccc(Cl)cc1)Nc1cnccc1C(=O)O
inactive: outcome (CRL-7250) | max response (HEK293) 4.18% | max response (HaCat) -20.9% | max response (KB-3-1) 1.29% | outcome (NIH3T3 [1]) | outcome (NIH3T3 [2]) | Potency (CAOV3) | outcome (CASKI) | Potency (Es-2) | Potency (HeLa) | Potency (Hek293T) | Potency (JEG-3) | Potency (OV90) | Potency (PA-1)
